Results filed as inconclusive are left out. Where a call stands in place of a potency, no number is given. The source made the active and inactive calls. Calls come from the whole dose curve; as a rule, active = well fitted cell-killing curve with a large enough effect in the repeat runs; inconclusive = weak or mixed curves, or effect the other way; inactive = flat fitted curve, though single readings scatter.
Test: cAMP Responsive Elements (CRE) small molecule agonists, cell-based qHTS assay: qHTS cell viability counter screen (AID 2060914); note: nearly all actives have a fitted effect of over 50% in size
Settings: CRE-bla HEK293T viability, CellTiter-Glo luminescence, 5 h; series mostly up to 92.4 µM
Procedure, shortened: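 In the same wells as the reporter read, viability of CRE-bla HEK 293T cells was quantified by CellTiter-Glo luminescence after a 3 h compound exposure.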

| Compound | Potency |
| --- | --- |
| CC1(C)SC(C)(C)SC(C)(C)S1 | inactive |
| COC(/C=C(\C)CCC=C(C)C)OC | inactive |
| COc1ccccc1N1CCN(CC(O)COc2cccc3ccccc23)CC1 (centres undefined) | inactive |
| CCOC(=O)[C@H](CCc1ccccc1)N[C@@H](C)C(=O)N1C(=O)N(C)C[C@H]1C(=O)O | inactive |
| O=C1OC2(c3cc(Br)c(O)c(Br)c3Oc3c2cc(Br)c(O)c3Br)c2c(Cl)c(Cl)c(Cl)c(Cl)c21 | inactive |
| Oc1ccc(O)c2c(O)cccc12 | inactive |
| O=[N+]([O-])C(CO)(CO)CO | inactive |
| OCc1cccc(Oc2ccccc2)c1 | inactive |
| CCCC[C@H]1CN(CC2CCOCC2)C(=O)OC12CCN(C1(C)CCN(C(=O)c3c(C)ncnc3C)CC1)CC2 | inactive |
| CC(C)(C)c1csc(-c2cc3cc(OCc4ccccc4CC(=O)O)ccc3o2)n1 | inactive |
| COc1cc(OC)c(C(=O)CCCN2CCCC2)c(OC)c1 | inactive |
| CC(C)CCCCCOC(=O)CS | inactive |
| CNCCC(Oc1ccc(C(F)(F)F)cc1)c1ccccc1 (centres undefined) | inactive |
| CCCOc1ccccc1-c1nc2n[nH]nc2c(=O)[nH]1 | inactive |
| C[C@]12CC[C@@H]3c4ccc(O)cc4C[C@@H](CCCCCCCCCS(=O)CCCC(F)(F)C(F)(F)F)[C@H]3[C@@H]1CC[C@@H]2O (some centres undefined) | inactive |
| CC(O)(c1ccc(Cl)cc1)c1ccc(Cl)cc1 | inactive |
| O=C(O)Cc1ccc(-c2ccccc2)cc1 | inactive |
| Clc1ccc(Cn2c(CN3CCCC3)nc3ccccc32)cc1 | inactive |
| CCCCCCCCCOC(=O)c1ccccc1C(=O)OCCCCCCCCC | inactive |

Source: PubChem BioAssay (Tox21)
